# Results filed as inconclusive are left out. A number with no mark means an inactive call. The source made the active and inactive calls. Calls come from the whole dose curve; as a rule, active = well fitted cell-killing curve with a large enough effect; inconclusive = small, poorly fitted or top-dose-only effect; inactive = flat fitted curve, though single readings scatter.
# Test: Cellular viability qHTS for adrenocortical cancer (ACC) cell line SW-13 (AID 1963989); note: nearly all actives have a fitted effect of over 65% in size;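 for activity (max response): cells grown in serum-free medium with ITS supplement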
# Settings: SW-13 ACC cells viability, CellTiter-Glo, 48 h; activity (max response): stronger effect = lower value
# How it was run: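 Compound titrations (up to 46 uM final, in DMSO) were applied to SW-13 cells for 48 h at 37C/5% CO2. Reading used CellTiter-Glo after 20 min at room temperature; fitted curves yielded IC50 and efficacy.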
# % is set by controls: 0 for no effect and ±100 for the full control effect; potency is the fitted concentration of half-maximal effect.
SMILES,activity (max response),Potency
Cc1[nH]nc2ncc(C(=O)N3CCC[C@H]3c3ccc(Cl)cc3)cc12,-6.61%,–
Cn1c(NC[C@@H](N)Cc2ccccc2)nc(-c2ccncc2)c(-c2ccc3ccccc3c2)c1=O,–,28.2 µM (active)
O=C(c1ccccc1)c1ccccc1,13.9%,–
Cc1[nH]c(/C=C2\C(=O)Nc3ccc(S(=O)(=O)N(C)c4cccc(Cl)c4)cc32)c(C)c1C(=O)N1CCN(C)CC1,–,17.8 µM (active)
CN1[C@@H]2CC[C@H]1CC(NC(=O)n1c(=O)[nH]c3ccccc31)C2 (stereo partly specified),2.49%,–
COc1ccc(S(=O)(=O)N(C(C)=O)c2ccccc2/C=C/c2cc[n+]([O-])cc2)cc1,–,1.12 µM (active)
COc1cc(-c2ccc(=O)[nH]n2)ccc1OC(F)F,-6.02%,–
O=C(O)/C=C(\CC(=O)O)C(=O)O,7.17%,–
C[C@]12CC[C@@H]3c4ccc(O)cc4CC[C@H]3[C@@H]1CC[C@@H]2OC(=O)CCC1CCCC1,5.6%,–
CC(C)c1cc(CNc2nc(Nc3cc(C4CC4)[nH]n3)cc(N3CCN(C)CC3)n2)on1,–,3.98 µM (active)
O=C1OC(COc2ccccc2[N+](=O)[O-])CC1Cc1ccccc1 (stereo unspecified),-13.4%,–
FC(F)(F)c1ccc(CNc2ccc(Cc3c[nH]c4ncccc34)cn2)cc1,–,10 µM (active)
C/C=C/C/C=C/CCC(=O)[C@H]1O[C@H]1C(N)=O,–,25.1 µM (active)
CC(C)(O)c1ccccc1CC[C@@H](SCC1(CC(=O)O)CC1)c1cccc(/C=C/c2ccc3ccc(Cl)cc3n2)c1,11.5%,–
C[N+]1(C)CCC(=C(c2ccccc2)c2ccccc2)CC1,-4.49%,–
CCN1C(=O)CNc2ncc(-c3ccc(-c4ncn[nH]4)nc3C)nc21,–,8.91 µM (active)
CCN(CC)CCCC(C)Nc1c2ccc(Cl)cc2nc2ccc(OC)cc12 (stereo unspecified),–,28.2 µM (active)
C#Cc1ccc(-c2ccccc2F)cc1,-5.81%,–

SMILES,activity (max response),Potency
Cn1cc(-c2cc(Oc3cc(F)c(NC(=O)C4(C(=O)Nc5ccccc5)CC4)cc3F)ccn2)cn1,–,25.1 µM (active)
CCn1c(=O)c(-c2ccc(Cl)cc2Cl)cc2cnc(Nc3ccc(N4CCNCC4)c(F)c3)nc21,-23.5%,–
CN1[C@@H]2CCC[C@H]1CC(NC(=O)c1nn(C)c3ccccc13)C2 (stereo partly specified),2.83%,–
CNC(=O)[C@H](Cc1c[nH]c2ccccc12)NC(=O)[C@@H](CC(=O)NO)CC(C)C,-15.7%,–
C[C@]12C=CC(=O)C=C1[C@@H](F)C[C@@H]1[C@@H]2[C@@H](O)C[C@@]2(C)[C@H]1CC[C@]2(O)C(=O)CO,7.4%,–
Cc1ccc(S(=O)(=O)Cc2nc(-c3ccc(C(=O)NCc4cccnc4)cc3)oc2C)cc1,–,0.199 µM (active)
COc1c2occc2c(OC)c2c(=O)cc(C)oc12,12.7%,–
O=C(O)Cc1cccc(-c2cc(CCCCCCc3ccc(O[C@H]4O[C@H](CO)[C@@H](O)[C@H](O)[C@@H]4O)c(-c4cccc(CC(=O)O)c4)c3)ccc2O[C@H]2O[C@H](CO)[C@@H](O)[C@H](O)[C@@H]2O)c1,8.49%,–
Nc1ncnc2c1ncn2[C@@H]1O[C@H](CO)C[C@H]1O,-9.5%,–
COCc1c(-c2ccc(NC(=O)Nc3cc(C(F)(F)F)ccc3F)c(F)c2)c2c(N)ncnn2c1CN1CCOCC1,-5.64%,–
CCCCNc1ncc2c(-c3ccc(CN4CCN(C)CC4)cc3)cn(C3CCC(O)CC3)c2n1 (stereo unspecified),–,11.2 µM (active)
CCN1CCN(Cc2ccc(Nc3ncc(F)c(-c4cc(F)c5nc(C)n(C(C)C)c5c4)n3)nc2)CC1,–,15.8 µM (active)
CN1C(CCl)Nc2cc(Cl)c(S(N)(=O)=O)cc2S1(=O)=O (stereo unspecified),-4.04%,–
COc1cccc(Nc2ncnn3ccc(CN4CC[C@@H](N)[C@H](O)C4)c23)c1,–,0.316 µM (active)
C=CC(=O)Nc1cc(Nc2nccc(-c3cn(C)c4ccccc34)n2)c(OC)cc1N(C)CCN(C)C,–,2 µM (active)
C=C1C(=O)O[C@H]2C[C@H](C)C(/C=C/C(C)=O)=CC[C@H]12,–,15.8 µM (active)
CC(C(=O)O)c1ccc(C(=O)c2ccccc2)s1 (stereo unspecified),-5.09%,–
O=C(Nc1ccc2[nH]nc(-c3ccncc3)c2c1)[C@@H]1CCN(CC(=O)N2CCN(c3ccc(-c4ncccn4)cc3)CC2)C1,–,4.47 µM (active)
